38 molecules from the supplement of paper PMC8371130 can be followed below.

Counter-ions that a name gives are not always drawn.

The first assay concerns HL-1. The assay is described as follows: relative cell viability (CellTiter-Glo) vs DMSO control (% of DMSO control); higher = more viable cells. The following applies: oxygen condition: normoxia 72 h; 200 nM. In outline:
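HL-1 mouse atrial cardiomyocytes were plated in 384-well plates at 1000 cells per well together with compounds at 40, 200, 1000 or 5000 nM in 0.01% DMSO. One day later, cells went to a hypoxic workstation (1% O2) for 48 h, then were reoxygenated for 24 h in a normal incubator, or stayed in normoxia for the same time. Cell viability was read by CellTiter-Glo luminescence and normalised to vehicle-treated control cells.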
Take `COC(=O)[C@H](c1ccccc1Cl)N1CCc2sccc2C1` [Clopidogrel]: the relative cell viability is 111.
`CN(CCOc1ccc(NS(C)(=O)=O)cc1)CCc1ccc(NS(C)(=O)=O)cc1` [Dofetilide] registered a relative cell viability of 109.
Molecule `COC(=O)N[C@H](C(=O)N[C@@H](Cc1ccccc1)[C@@H](O)CN(Cc1ccc(-c2ccccn2)cc1)NC(=O)[C@@H](NC(=O)OC)C(C)(C)C)C(C)(C)C` [Atazanavir sulfate] gave a relative cell viability of 97.
On the same count and under the same terms, with `CN(C)CCc1c[nH]c2ccc(Cn3cncn3)cc12` [Rizatriptan Benzoate] the figure was 104.
Still for that read-out and setting: the result for `CC=CC1=C(C(=O)O)N2C(=O)[C@@H](NC(=O)[C@H](N)c3ccc(O)cc3)[C@H]2SC1` [Cefprozil hydrate] reads 103; that for `NC(=O)CC[C@H](N)C(=O)O` [L-Glutamine], 97.4.
Take `CCOC(=O)[C@H](CCc1ccccc1)N[C@@H](C)C(=O)N1[C@H](C(=O)O)C[C@@H]2CCC[C@@H]21` [Ramipril]: the relative cell viability was 105.
Still for that read-out and setting: the result for `CN(C)CCCN1c2ccccc2Sc2ccc(C(F)(F)F)cc21` [Triflupromazine HCl] reads 99.3; that for `OC(CCN1CCCCC1)(c1ccccc1)C1CC2C=CC1C2` (stereo not drawn) [Biperiden HCl], 106; that for `CC(=O)Oc1ccccc1C(=O)O` [Aspirin], 105.
The same measure, in the same setting: with `COc1ccccc1OCC(O)COC(N)=O` (stereo not drawn) [Methocarbamol] the figure was 112.
Still for that read-out and setting: with `CCC(C)n1ncn(-c2ccc(N3CCN(c4ccc(OCC5COC(Cn6cncn6)(c6ccc(Cl)cc6Cl)O5)cc4)CC3)cc2)c1=O` (stereo not drawn) [Itraconazole] the figure was 106; with `NC(=O)c1ncn([C@@H]2O[C@H](CO)[C@@H](O)[C@H]2O)c1O` [Mizoribine], 104.
The molecule `COc1cc(OC)c(C(=O)CCCN2CCCC2)c(OC)c1` [Buflomedil HCl] had a relative cell viability of 103.
Molecule `COc1ccc2cc1Oc1ccc(cc1)C[C@H]1c3c(cc4c(c3Oc3cc5c(cc3OC)CCN(C)[C@@H]5C2)OCO4)CCN1C` [Cepharanthine] came in with a relative cell viability of 86.8.

The same assay, now with this note: oxygen condition: normoxia 72 h; 1000 nM.
`CN(C)CCOC(C)(c1ccccc1)c1ccccn1` (stereo not drawn) [Doxylamine Succinate] registered a relative cell viability of 117.
For the molecule `CC(C[N+](C)(C)C)OC(N)=O` (stereo not drawn) [Bethanechol chloride], the relative cell viability came to 98.4.
Same read-out and setting: with `CC(C)NC[C@H](O)COc1ccc(CCOCC2CC2)cc1` [Levobetaxolol HCl] the figure was 108.
In turn, `CNC[C@H](O)c1cccc(O)c1` [Phenylephrine HCl] returned a relative cell viability of 117.
`CC1(C)O[C@@H]2[C@@H](CO[C@@]3(COS(N)(=O)=O)OC(C)(C)O[C@@H]23)O1` [Topiramate]: the relative cell viability is 98.
`O=C1c2cccc3c2[C@H](CCC3)CN1[C@@H]1CN2CCC1CC2` [Palonosetron HCl] gave a relative cell viability of 86.6.
`NS(=O)(=O)c1cc2c(cc1Cl)N=CNS2(=O)=O` [Chlorothiazide] came in with a relative cell viability of 103.
As for `Nc1ncn([C@@H]2O[C@H](CO)[C@@H](O)[C@H]2O)c(=O)n1` [Azacitidine], the relative cell viability was determined as 90.1.
On the same count and under the same terms, with `O=C(O)Cc1cc(I)c(Oc2ccc(O)c(I)c2)c(I)c1` [Tiratricol] the figure was 101.
Regarding `Cc1onc(-c2ccccc2)c1C(=O)N[C@@H]1C(=O)N2[C@@H]1SC(C)(C)[C@@H]2C(=O)O` [Oxacillin sodium monohydrate], the relative cell viability came out at 110.
Consider `N[C@@H](Cc1cc(I)c(Oc2cc(I)c(O)c(I)c2)c(I)c1)C(=O)O` [L-Thyroxine], for which the relative cell viability worked out at 99.3.
The same measure, in the same setting: with `COc1ccc(Cl)cc1C(=O)NCCc1ccc(S(=O)(=O)NC(=O)NC2CCCCC2)cc1` [Glyburide] the figure was 108; with `COC(=O)C1=C(C)NC(C)=C(C(=O)OC(C)C)C1c1cccc2nonc12` (stereo not drawn) [Isradipine], 102; with `CN(C)CCN(Cc1ccccc1)c1ccccn1` [Tripelennamine HCl], 94.1.
Regarding `CN1CCCCC1CCN1c2ccccc2Sc2ccc([S+](C)[O-])cc21` (stereo not drawn) [Mesoridazine Besylate], the relative cell viability was found to be 117.
The molecule `N[C@@H](Cc1ccc(O)c(O)c1)C(=O)O` [Levodopa] returned a relative cell viability of 108.
With `CNCC[C@H](Oc1cccc2ccccc12)c1cccs1` [Duloxetine HCl], the relative cell viability is 106.
Take `CCCNC(C)C(=O)Nc1c(C)csc1C(=O)OC` (stereo not drawn) [Articaine HCl]: the relative cell viability was 103.
In turn, `CCOc1nc2cccc(C(=O)O)c2n1Cc1ccc(-c2ccccc2-c2nnn[nH]2)cc1` [Candesartan] registered a relative cell viability of 108.
`COc1ccc(-c2nc3cc(C4=NNC(=O)CC4C)ccc3[nH]2)cc1` (stereo not drawn) [Pimobendan] had a relative cell viability of 114.
Still for that read-out and setting: the result for `CCCN[C@H]1CCc2nc(N)sc2C1` [Pramipexole dihydrochloride monohydrate] reads 101; that for `CCN(CC)C(=S)SSC(=S)N(CC)CC` [Disulfiram], 6.89; that for `CN[C@H](CC(C)C)C(=O)N[C@H]1C(=O)N[C@@H](CC(N)=O)C(=O)N[C@H]2C(=O)N[C@H]3C(=O)N[C@H](C(=O)N[C@H](C(=O)O)c4cc(O)cc(O)c4-c4cc3ccc4O)[C@H](O)c3ccc(c(Cl)c3)Oc3cc2cc(c3O[C@@H]2O[C@H](CO)[C@@H](O)[C@H](O)[C@H]2O[C@H]2C[C@](C)(N)[C@H](O)[C@H](C)O2)Oc2ccc(cc2Cl)[C@H]1O` [Vancomycin HCl], 106.
Still for that read-out and setting: the result for `COC(=O)[C@H](c1ccccc1Cl)N1CCc2sccc2C1` [Clopidogrel] reads 105.
`CN(CCOc1ccc(NS(C)(=O)=O)cc1)CCc1ccc(NS(C)(=O)=O)cc1` [Dofetilide]: the relative cell viability was determined as 106.
Still for that read-out and setting: the result for `COC(=O)N[C@H](C(=O)N[C@@H](Cc1ccccc1)[C@@H](O)CN(Cc1ccc(-c2ccccn2)cc1)NC(=O)[C@@H](NC(=O)OC)C(C)(C)C)C(C)(C)C` [Atazanavir sulfate] reads 98.5.
For the molecule `CN(C)CCc1c[nH]c2ccc(Cn3cncn3)cc12` [Rizatriptan Benzoate], the relative cell viability worked out at 110.
`CC=CC1=C(C(=O)O)N2C(=O)[C@@H](NC(=O)[C@H](N)c3ccc(O)cc3)[C@H]2SC1` [Cefprozil hydrate] had a relative cell viability of 100.
On the same count and under the same terms, the result for `NC(=O)CC[C@H](N)C(=O)O` [L-Glutamine] reads 114; that for `CCOC(=O)[C@H](CCc1ccccc1)N[C@@H](C)C(=O)N1[C@H](C(=O)O)C[C@@H]2CCC[C@@H]21` [Ramipril], 117; that for `CN(C)CCCN1c2ccccc2Sc2ccc(C(F)(F)F)cc21` [Triflupromazine HCl], 101.
Regarding `OC(CCN1CCCCC1)(c1ccccc1)C1CC2C=CC1C2` (stereo not drawn) [Biperiden HCl], the relative cell viability is 106.
Take `CC(=O)Oc1ccccc1C(=O)O` [Aspirin]: the relative cell viability stood at 93.6.
Same read-out and setting: the result for `COc1ccccc1OCC(O)COC(N)=O` (stereo not drawn) [Methocarbamol] reads 106; that for `CCC(C)n1ncn(-c2ccc(N3CCN(c4ccc(OCC5COC(Cn6cncn6)(c6ccc(Cl)cc6Cl)O5)cc4)CC3)cc2)c1=O` (stereo not drawn) [Itraconazole], 101.
Regarding `NC(=O)c1ncn([C@@H]2O[C@H](CO)[C@@H](O)[C@H]2O)c1O` [Mizoribine], the relative cell viability was 103.
`COc1cc(OC)c(C(=O)CCCN2CCCC2)c(OC)c1` [Buflomedil HCl] yielded a relative cell viability of 105.
The same measure, in the same setting: the result for `COc1ccc2cc1Oc1ccc(cc1)C[C@H]1c3c(cc4c(c3Oc3cc5c(cc3OC)CCN(C)[C@@H]5C2)OCO4)CCN1C` [Cepharanthine] reads 87.5.
